Assay results taken from article PMC7862700, “An all-to-all approach to the identification of sequence-specific readers for epigenetic DNA modifications on cytosine”.

Key:
Test in all cases: DAPPL (digital affinity profiling via proximity ligation, sequencing); 10 mM Tris-HCl pH 7.5, 50 mM NaCl, 1 mM DTT, 4% glycerol, room temperature, 30 min; GST-TFs on glutathione beads, 16-mer random dsDNA library, 0.1% formaldehyde crosslink after washing; high values mean tight binding
FEV = molecular target: T1, FEV (Homo sapiens, UniProt Q99581 1-238); details: protein: recombinant; tags: N-terminal GST; dsDNA, one strand shown
T1 sequence: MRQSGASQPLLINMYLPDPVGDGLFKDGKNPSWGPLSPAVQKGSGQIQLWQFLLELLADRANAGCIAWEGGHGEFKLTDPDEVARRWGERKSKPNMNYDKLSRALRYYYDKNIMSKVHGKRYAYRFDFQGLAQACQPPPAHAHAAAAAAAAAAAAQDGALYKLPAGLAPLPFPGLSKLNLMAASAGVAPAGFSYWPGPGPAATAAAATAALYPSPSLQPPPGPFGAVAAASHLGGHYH
Outline: (§1)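 The binding signal reported is, for every hexamer, its read frequency for a factor over its read frequency for the tag-only sample. Reads came from pools of yeast-expressed, GST-fused human transcription factors on glutathione beads, barcoded with DNA and mixed with that sample, which were incubated with 200 nmole of a random double-stranded 16-mer DNA library in Tris/NaCl/DTT/glycerol buffer at room temperature for 30 min. After washing, the pools were crosslinked with 0.1% formaldehyde, proximity-ligated with BsaI/T4 ligase for 1 h at 37 °C, PCR-amplified and sequenced on an Illumina NextSeq500.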

ETV5 = ETV5 (Homo sapiens, UniProt P41161 1-510); details: protein: recombinant; tags: N-terminal GST; dsDNA, one strand shown
Outline: as §1

HSF1 = HSF1 (Homo sapiens, UniProt Q00613 1-529); details: protein: recombinant; tags: N-terminal GST; chain copies: 3; dsDNA, one strand shown
Outline: as §1

SPIC = molecular target: T2, SPIC (Homo sapiens, UniProt Q8N5J4 1-248); details: protein: recombinant; tags: N-terminal GST; dsDNA, one strand shown
T2 sequence: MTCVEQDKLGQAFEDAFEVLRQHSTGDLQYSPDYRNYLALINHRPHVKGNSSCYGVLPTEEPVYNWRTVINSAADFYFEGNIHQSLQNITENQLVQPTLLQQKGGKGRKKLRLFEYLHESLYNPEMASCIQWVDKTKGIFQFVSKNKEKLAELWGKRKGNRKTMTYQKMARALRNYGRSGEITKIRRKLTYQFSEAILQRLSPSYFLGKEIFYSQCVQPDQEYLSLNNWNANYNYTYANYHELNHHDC
Outline: as §1

ELF4 = ELF4 (Homo sapiens, UniProt Q99607 1-663); details: protein: recombinant; tags: N-terminal GST; dsDNA, one strand shown
Outline: as §1

ELK4 = molecular target: T3, ELK4 (Homo sapiens, UniProt P28324-2 1-405); details: protein: recombinant; tags: N-terminal GST; dsDNA, one strand shown
T3 sequence: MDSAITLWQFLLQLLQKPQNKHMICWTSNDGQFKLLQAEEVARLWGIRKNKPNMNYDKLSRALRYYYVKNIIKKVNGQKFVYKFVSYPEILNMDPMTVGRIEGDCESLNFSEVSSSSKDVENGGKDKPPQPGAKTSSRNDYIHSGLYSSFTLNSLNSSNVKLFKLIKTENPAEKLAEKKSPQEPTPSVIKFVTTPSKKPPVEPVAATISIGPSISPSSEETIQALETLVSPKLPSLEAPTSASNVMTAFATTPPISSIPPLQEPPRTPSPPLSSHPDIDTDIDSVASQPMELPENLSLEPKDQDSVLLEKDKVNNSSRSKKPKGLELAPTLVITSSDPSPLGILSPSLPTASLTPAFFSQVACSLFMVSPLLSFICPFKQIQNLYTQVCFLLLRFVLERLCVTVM
Outline: as §1

ETV2 = molecular target: T4, ETV2 (Homo sapiens, UniProt O00321 1-342); details: protein: recombinant; tags: N-terminal GST; dsDNA, one strand shown
T4 sequence: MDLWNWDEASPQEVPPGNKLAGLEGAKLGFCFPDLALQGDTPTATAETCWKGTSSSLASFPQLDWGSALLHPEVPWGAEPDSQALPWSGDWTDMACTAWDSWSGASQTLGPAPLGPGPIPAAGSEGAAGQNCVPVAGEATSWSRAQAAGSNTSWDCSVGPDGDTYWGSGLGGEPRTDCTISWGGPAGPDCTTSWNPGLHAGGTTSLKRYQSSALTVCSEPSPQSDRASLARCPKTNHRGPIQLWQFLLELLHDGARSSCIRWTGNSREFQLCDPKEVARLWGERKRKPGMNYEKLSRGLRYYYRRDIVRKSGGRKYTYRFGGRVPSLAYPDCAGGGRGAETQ
Outline: as §1

ELF3 = molecular target: T5, ELF3 (Homo sapiens, UniProt P78545 1-371); details: protein: recombinant; tags: N-terminal GST; dsDNA, one strand shown
T5 sequence: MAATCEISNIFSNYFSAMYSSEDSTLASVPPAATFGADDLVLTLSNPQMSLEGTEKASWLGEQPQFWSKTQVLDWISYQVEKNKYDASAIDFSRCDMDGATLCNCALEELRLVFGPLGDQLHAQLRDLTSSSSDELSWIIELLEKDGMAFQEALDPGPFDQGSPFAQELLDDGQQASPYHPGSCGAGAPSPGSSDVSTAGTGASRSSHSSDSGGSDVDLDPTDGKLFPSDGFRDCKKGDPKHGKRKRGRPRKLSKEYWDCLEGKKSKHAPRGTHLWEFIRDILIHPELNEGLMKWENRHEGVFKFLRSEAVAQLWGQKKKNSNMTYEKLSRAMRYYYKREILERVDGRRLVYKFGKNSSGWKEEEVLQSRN
Outline: as §1

CRX = CRX (Homo sapiens, UniProt O43186 1-299); details: protein: recombinant; tags: N-terminal GST; dsDNA, one strand shown
Outline: as §1

ETV1 = ETV1 (Homo sapiens, UniProt P50549 1-477); details: protein: recombinant; tags: N-terminal GST; dsDNA, one strand shown
Outline: as §1

ERF = molecular target: T6, ERF (Homo sapiens, UniProt P50548 1-548); details: protein: recombinant; tags: N-terminal GST; dsDNA, one strand shown
T6 sequence: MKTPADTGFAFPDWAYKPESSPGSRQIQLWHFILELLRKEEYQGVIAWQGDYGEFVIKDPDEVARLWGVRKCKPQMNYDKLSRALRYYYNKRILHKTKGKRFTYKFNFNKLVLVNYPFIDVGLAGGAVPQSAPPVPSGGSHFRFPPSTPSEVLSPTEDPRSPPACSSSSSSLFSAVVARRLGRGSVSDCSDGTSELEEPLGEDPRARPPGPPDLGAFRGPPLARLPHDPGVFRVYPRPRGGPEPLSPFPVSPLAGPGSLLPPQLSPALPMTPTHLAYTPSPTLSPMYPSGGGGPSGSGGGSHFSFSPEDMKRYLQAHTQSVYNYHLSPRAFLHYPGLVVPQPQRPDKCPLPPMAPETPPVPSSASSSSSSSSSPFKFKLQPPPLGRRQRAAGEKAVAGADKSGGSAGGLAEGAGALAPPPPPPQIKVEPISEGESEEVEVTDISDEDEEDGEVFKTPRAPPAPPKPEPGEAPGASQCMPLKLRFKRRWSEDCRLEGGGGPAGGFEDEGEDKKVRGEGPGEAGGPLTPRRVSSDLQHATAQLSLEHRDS
Outline: as §1

ETV3L = molecular target: T7, ETV3L (Homo sapiens, UniProt Q6ZN32 1-361); details: protein: recombinant; tags: N-terminal GST; dsDNA, one strand shown
T7 sequence: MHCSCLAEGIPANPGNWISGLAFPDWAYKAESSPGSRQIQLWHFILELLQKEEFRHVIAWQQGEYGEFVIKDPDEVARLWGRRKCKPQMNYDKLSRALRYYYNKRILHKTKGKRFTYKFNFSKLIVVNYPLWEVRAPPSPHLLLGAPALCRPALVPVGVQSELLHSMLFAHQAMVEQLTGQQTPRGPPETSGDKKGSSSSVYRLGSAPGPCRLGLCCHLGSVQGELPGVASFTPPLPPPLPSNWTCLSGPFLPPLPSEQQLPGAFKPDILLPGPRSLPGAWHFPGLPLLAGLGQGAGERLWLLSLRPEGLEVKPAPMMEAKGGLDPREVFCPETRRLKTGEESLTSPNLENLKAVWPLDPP
Outline: as §1

ETS2 = molecular target: T8, ETS2 (Homo sapiens, UniProt P15036 1-469); details: protein: recombinant; tags: N-terminal GST; dsDNA, one strand shown
T8 sequence: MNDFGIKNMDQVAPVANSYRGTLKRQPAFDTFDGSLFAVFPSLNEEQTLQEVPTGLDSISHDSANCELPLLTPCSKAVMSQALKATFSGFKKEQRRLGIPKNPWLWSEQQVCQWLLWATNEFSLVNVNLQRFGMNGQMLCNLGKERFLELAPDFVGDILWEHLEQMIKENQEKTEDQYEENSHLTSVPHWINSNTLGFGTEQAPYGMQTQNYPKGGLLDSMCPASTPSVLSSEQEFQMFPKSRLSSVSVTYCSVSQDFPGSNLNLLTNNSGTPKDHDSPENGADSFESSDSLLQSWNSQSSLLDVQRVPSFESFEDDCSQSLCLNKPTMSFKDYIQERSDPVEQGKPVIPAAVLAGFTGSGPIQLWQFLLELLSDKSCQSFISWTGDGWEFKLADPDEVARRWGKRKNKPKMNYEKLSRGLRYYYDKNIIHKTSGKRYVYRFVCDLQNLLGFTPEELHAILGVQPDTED
Outline: as §1

SPDEF = molecular target: T9, SPDEF (Homo sapiens, UniProt O95238 1-335); details: protein: recombinant; tags: N-terminal GST; dsDNA, one strand shown
T9 sequence: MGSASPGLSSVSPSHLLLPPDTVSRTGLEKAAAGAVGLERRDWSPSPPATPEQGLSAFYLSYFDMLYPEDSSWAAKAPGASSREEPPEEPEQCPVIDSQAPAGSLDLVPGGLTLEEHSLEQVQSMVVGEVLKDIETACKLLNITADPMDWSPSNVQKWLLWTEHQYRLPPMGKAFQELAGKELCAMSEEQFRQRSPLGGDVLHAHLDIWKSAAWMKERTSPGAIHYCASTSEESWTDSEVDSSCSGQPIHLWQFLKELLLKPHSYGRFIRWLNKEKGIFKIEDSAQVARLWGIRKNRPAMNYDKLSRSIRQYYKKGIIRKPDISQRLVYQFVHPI
Outline: as §1

ETV7 = molecular target: T10, ETV7 (Homo sapiens, UniProt Q9Y603 1-341); details: protein: recombinant; tags: N-terminal GST; dsDNA, one strand shown
T10 sequence: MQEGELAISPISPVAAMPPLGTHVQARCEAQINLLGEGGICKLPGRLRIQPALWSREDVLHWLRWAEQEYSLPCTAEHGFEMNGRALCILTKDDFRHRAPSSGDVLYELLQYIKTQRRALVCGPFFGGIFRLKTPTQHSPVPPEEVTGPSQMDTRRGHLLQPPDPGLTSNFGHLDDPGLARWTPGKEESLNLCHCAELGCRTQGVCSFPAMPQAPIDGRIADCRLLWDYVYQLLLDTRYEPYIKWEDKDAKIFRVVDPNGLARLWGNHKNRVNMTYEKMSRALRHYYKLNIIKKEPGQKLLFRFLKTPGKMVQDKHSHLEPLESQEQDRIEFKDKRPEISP
Outline: as §1

ELF5 = molecular target: T11, ELF5 (Homo sapiens, UniProt Q9UKW6-2 1-255); details: protein: recombinant; tags: N-terminal GST; dsDNA, one strand shown
T11 sequence: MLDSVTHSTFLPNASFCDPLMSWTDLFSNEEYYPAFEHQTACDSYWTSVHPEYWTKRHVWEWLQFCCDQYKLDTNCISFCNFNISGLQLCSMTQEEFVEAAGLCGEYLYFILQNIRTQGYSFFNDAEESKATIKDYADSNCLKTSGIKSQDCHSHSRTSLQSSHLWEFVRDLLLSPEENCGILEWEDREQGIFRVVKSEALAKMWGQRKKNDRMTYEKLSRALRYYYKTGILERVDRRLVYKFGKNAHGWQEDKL
Outline: as §1

ETV3 = molecular target: T12, ETV3 (Homo sapiens, UniProt P41162-2 1-143); details: protein: recombinant; tags: N-terminal GST; dsDNA, one strand shown
T12 sequence: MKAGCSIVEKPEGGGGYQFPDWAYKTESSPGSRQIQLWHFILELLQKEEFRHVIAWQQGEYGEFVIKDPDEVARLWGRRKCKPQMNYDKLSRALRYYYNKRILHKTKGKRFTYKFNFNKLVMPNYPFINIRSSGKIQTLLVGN
Outline: as §1

ETV6 = ETV6 (Homo sapiens, UniProt P41212 1-452); details: protein: recombinant; tags: N-terminal GST; dsDNA, one strand shown
Outline: as §1

Chain of ETV1 (P50549 whole entry): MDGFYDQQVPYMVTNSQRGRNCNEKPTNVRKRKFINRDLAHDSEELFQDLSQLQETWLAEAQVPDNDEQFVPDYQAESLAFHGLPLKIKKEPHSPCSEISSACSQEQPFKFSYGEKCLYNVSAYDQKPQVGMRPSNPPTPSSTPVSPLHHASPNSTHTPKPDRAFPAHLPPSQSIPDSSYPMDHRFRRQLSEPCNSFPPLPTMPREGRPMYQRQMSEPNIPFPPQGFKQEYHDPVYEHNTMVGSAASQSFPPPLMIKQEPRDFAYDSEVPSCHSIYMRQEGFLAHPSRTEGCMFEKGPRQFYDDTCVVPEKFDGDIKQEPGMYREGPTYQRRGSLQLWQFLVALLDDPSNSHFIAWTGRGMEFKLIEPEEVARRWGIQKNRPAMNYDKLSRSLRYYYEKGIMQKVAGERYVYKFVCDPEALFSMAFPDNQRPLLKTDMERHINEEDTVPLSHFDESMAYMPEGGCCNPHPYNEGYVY
Chain of ETV5 (P41161 whole entry): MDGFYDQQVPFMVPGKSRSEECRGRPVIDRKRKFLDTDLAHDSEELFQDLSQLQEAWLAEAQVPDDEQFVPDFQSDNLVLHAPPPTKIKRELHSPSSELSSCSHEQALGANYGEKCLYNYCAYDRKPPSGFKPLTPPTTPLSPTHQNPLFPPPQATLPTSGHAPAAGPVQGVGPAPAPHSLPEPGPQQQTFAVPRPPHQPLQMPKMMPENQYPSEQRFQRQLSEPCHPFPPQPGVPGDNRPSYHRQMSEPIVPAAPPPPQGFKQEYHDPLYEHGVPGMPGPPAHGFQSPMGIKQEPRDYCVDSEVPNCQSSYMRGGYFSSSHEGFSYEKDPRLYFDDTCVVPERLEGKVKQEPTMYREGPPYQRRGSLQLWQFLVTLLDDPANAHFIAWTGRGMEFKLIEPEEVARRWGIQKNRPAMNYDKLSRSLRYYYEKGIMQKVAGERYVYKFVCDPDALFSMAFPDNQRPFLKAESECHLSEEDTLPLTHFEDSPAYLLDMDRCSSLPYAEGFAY
Chain of CRX (O43186 whole entry): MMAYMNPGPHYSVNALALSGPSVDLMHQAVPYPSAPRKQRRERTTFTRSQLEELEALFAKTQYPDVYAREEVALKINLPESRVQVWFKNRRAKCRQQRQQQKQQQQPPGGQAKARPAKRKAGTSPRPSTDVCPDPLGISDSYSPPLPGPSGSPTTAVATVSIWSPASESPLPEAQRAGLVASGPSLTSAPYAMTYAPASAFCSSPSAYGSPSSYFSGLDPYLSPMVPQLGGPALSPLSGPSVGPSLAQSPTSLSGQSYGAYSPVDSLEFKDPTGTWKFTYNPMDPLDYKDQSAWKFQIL
Chain of ETV6 (P41212 whole entry): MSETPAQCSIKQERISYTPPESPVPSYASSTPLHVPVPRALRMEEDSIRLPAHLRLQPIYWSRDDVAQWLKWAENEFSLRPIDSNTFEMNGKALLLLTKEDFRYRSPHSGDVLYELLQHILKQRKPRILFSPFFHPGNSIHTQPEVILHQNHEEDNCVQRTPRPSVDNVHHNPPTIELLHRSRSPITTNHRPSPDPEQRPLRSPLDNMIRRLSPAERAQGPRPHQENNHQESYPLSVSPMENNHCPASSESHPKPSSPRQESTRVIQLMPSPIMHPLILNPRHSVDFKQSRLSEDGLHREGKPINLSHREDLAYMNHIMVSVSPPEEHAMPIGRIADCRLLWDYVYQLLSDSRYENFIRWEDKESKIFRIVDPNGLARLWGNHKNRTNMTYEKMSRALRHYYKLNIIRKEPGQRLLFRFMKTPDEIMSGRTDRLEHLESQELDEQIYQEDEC
Chain of ELF4 (Q99607 whole entry): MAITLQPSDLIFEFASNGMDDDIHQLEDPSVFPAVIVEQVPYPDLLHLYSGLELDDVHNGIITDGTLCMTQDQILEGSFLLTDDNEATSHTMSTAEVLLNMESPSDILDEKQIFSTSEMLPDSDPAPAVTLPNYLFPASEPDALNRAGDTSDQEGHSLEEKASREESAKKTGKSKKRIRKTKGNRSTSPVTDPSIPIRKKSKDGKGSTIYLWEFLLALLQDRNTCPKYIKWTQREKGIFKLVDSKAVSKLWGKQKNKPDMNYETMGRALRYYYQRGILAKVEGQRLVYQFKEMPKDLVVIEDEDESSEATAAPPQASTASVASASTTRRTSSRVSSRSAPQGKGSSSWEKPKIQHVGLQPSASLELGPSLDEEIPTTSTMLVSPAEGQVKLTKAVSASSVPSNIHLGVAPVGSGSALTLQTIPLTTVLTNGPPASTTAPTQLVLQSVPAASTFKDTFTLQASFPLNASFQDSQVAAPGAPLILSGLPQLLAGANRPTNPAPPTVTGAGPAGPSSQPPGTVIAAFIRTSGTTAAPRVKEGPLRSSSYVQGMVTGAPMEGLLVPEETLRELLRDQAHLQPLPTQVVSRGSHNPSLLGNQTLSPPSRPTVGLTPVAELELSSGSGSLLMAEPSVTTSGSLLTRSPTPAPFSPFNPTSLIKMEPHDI
Chain of HSF1 (Q00613 whole entry): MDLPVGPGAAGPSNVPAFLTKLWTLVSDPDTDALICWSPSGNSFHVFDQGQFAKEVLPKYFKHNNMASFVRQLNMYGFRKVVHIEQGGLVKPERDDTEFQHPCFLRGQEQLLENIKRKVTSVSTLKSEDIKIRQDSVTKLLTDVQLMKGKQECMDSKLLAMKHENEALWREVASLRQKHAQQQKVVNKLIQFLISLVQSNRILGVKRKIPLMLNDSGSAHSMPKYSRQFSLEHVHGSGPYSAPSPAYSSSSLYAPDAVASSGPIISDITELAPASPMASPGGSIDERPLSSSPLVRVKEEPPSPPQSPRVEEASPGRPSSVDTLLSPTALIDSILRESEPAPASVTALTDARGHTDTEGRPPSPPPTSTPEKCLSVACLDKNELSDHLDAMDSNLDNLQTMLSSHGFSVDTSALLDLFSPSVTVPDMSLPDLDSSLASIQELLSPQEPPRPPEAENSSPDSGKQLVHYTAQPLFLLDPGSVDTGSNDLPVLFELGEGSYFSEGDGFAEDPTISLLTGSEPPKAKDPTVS

## GATGCT
FEV
  binding signal: 1.23 fold enrichment (6-mer frequency, TF over GST control)
ETV5
  binding signal: 1.29 fold enrichment (6-mer frequency, TF over GST control)
HSF1
  binding signal: 1.13 fold enrichment (6-mer frequency, TF over GST control)
SPIC
  binding signal: 1.35 fold enrichment (6-mer frequency, TF over GST control)
ELF4
  binding signal: 1.26 fold enrichment (6-mer frequency, TF over GST control)
ELK4
  binding signal: 1.28 fold enrichment (6-mer frequency, TF over GST control)
ETV2
  binding signal: 1.18 fold enrichment (6-mer frequency, TF over GST control)
ELF3
  binding signal: 1.3 fold enrichment (6-mer frequency, TF over GST control)
CRX
  binding signal: 1.06 fold enrichment (6-mer frequency, TF over GST control)
ETV1
  binding signal: 1.27 fold enrichment (6-mer frequency, TF over GST control)
ERF
  binding signal: 1.3 fold enrichment (6-mer frequency, TF over GST control)
ETV3L
  binding signal: 1.28 fold enrichment (6-mer frequency, TF over GST control)
ETS2
  binding signal: 1.25 fold enrichment (6-mer frequency, TF over GST control)
SPDEF
  binding signal: 1.2 fold enrichment (6-mer frequency, TF over GST control)
ETV7
  binding signal: 1.29 fold enrichment (6-mer frequency, TF over GST control)
ELF5
  binding signal: 1.21 fold enrichment (6-mer frequency, TF over GST control)
ETV3
  binding signal: 1.29 fold enrichment (6-mer frequency, TF over GST control)
ETV6
  binding signal: 1.16 fold enrichment (6-mer frequency, TF over GST control)
